Screens (PubChem BioAssay)
Most compounds without a hit are left out; they make up all but 7.9% or so of the library.
HT1080 IDH1KD tx: kills HT-1080 cells with IDH1 knockdown. HT-1080 IDH1 knockdown viability, ATP luminescence, 48 h. Potency, µM (titrated, usually from 46.1 µM), inactives show at the highest dose activity, negative = toxicity, actives largely listed as cytotoxic. 360,000 tested, 2% active. AID 686971;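 further: 0% = DMSO wells and -100% = cell-free medium wells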
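Cytotoxicity counter-line: IDH1KD HT-1080, 48 h, CellTiter-Glo. Curves classed by r2, magnitude and activity.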
KB-V1 MDR tox: KB-V1 MDR subline cytotoxicity; KB-V1 MDR cells viability, CellTiter-Glo, 72 h; Potency, µM (titrated, usually from 46.1 µM), usual class: cytotoxic; 400,000 tested, 3.4% active; AID 1347076; further: on the % scale 0 is the no-effect control and ±100 the full control effect; nearly all actives have a fitted effect of over 60% in size
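qHTS viability screen in drug-selected KB-V1 MDR cells: 72 h compound treatment at 37 degrees C, ATP luminescence end point.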
SW480 rerep: DNA re-replication induction in SW480 cells; SW480 DNA re-replication, Hoechst DNA content imaging, 48 h; Potency, µM (doses to about 46.1 µM), for inactives: top-dose re-replication activation, usual class: activators; 340,000 tested, 1.8% active; AID 624297; further: % of control where 0% means no effect; nearly all actives have a fitted effect of over 55% in size
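Hoechst fluorescence of nuclei (405 nm excitation, 500-530 nm emission) measured by plate-scanning imager after 48 hr compound exposure at 37 C; re-replication scored as increased number of nuclei with elevated intensity.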
KB-3-1 tox: kills parental KB-3-1 adenocarcinoma cells; 400,000 tested, 1.4% active; AID 1347075; Potency, µM (highest dose often 46.1 µM), usual class: cytotoxic; KB-3-1 viability, CellTiter-Glo ATP luminescence, 72 h; further: on the % scale 0 is the no-effect control and ±100 the full control effect; nearly all actives have a fitted effect of over 60% in size
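Parental KB-3-1 adenocarcinoma cells in phenol-red-free DMEM with 10% FBS were pin-treated with compounds at several concentrations, incubated 72 h at 37 °C, and viability read by CellTiter-Glo luminescence; concentration-effect curves were fitted after normalization.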
MCF10A rerep: DNA re-replication induction in MCF 10a cells; MCF 10A DNA re-replication, Hoechst nuclear intensity, 48 h; Potency, µM (titrated, usually from 46.1 µM), for inactives: at the top dose activity, positive = re-replication, usual class: activators; 350,000 tested, 2.9% active; AID 624296; further: % of control where 0% means no effect; nearly all actives have a fitted effect of over 50% in size
HT1080NT lethal: kills 2HG-producing HT-1080-NT fibrosarcoma cells | HT-1080-NT fibrosarcoma viability, CellTiter-Glo ATP luminescence, 48 h | Potency, µM (top dose mostly 46.1 µM), without a hit: top-dose activity, negative = less viability, most hits filed as cytotoxic | 360,000 tested, 1.6% active;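 further: NT is the 2HG producing partner of a matched IDH1 knockdown line; 0% = DMSO-treated cells and -100% = media-only wells without cells; nearly all actives have a fitted effect of over 55% in size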
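Viability by CellTiter-Glo luminescence after 48 h compound exposure at 37C of HT-1080-NT cells (750/well, RPMI, 5% FBS). % activity scaled between DMSO wells and medium-only wells, then curve-fitted and categorized by curve class.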
* hit, by the source's call; i = inactive; ? = inconclusive; · = no result given; [ ] = remark or other dose. The call rests on the fitted dose curve; in most records, active means well fitted curve in the direction sought with a large enough effect; inconclusive means small, poorly fitted or top-dose-only effect, or another doubt; inactive means no such curve, though single readings can be large; an effect the other way counts as inactive or inconclusive. Potency means the concentration at half of the fitted maximal effect.

SMILES	HT1080 IDH1KD tx	KB-V1 MDR tox	SW480 rerep	KB-3-1 tox	MCF10A rerep	HT1080NT lethal
CS(=O)(=O)N1CCN(c2ccccc2NC(=O)c2cccs2)CC1	-3%	i	3%	i	-3%	-2%
CCN(C(=O)COC(=O)/C=C/c1c(C)nn(Cc2ccc(C)cc2)c1C)C1CCS(=O)(=O)C1 (stereo not given)	1%	i	16µM*	i	-3%[9.22 µM]	-9%
Cc1ccc(-c2c[n+](CC(=O)N3c4ccccc4Sc4ccccc43)c3n2CCC3)cc1	?	i	1%	?	1%	?
CCn1cc(C2=NCC(C)O2)c2ccccc21 (stereo not given)	?	i	?	i	9%	11%[9.24 µM]
Cn1c(/C=C/c2ccc(Cl)cc2)c([N+](=O)[O-])c(=O)n(C)c1=O	?	i	18%	?	7.3µM*	?
OCC1OC(n2cnc3c(SCc4ccccc4)ncnc32)C(O)C1O (stereo not given)	23µM*	?	0%	i	?	7.3µM*
COc1ccc(Cn2c(=O)oc3ccccc32)cc1OC	-14%	21µM*	·	?	·	-1%
Cc1ccc(C(=O)NC2CCCc3ccccc32)cc1[N+](=O)[O-] (stereo not given)	13µM*	?	?	i	?	?
O=C(c1ccc2c(c1)OCO2)N1CCN(c2cccc(C(F)(F)F)c2)CC1	?	16µM*	?	13µM*	12µM*	18µM*
COc1ccccc1NC(=O)CSc1nnnn1-c1ccccc1OC	2%	i	-33%	i	0.65µM*	-2%
Oc1ccccc1-c1nc2c3ccccc3c3ccccc3c2[nH]1	?	i	?	i	18µM*	?
Cc1ccc(N(CC(=O)NCCSc2ccccc2)S(=O)(=O)c2ccc(F)cc2)cc1	·	i	·	i	·	·
CCSc1nnc(NC(=O)CSc2nccn2-c2cccc(C)c2)s1	3%	16µM*	3%	i	-9%	3%
COCCn1c(C)cc(C(=O)COc2ccc(C)nc2[N+](=O)[O-])c1C	0%	i	?	i	?	-1%
COc1ccc2sc(-c3ccc(SC)cc3)c(C#CC(C)(C)O)c2c1	?	i	-3%	?	?	?
COc1ccc(S(=O)(=O)N(Cc2ccccc2)c2ccccc2C(=O)N2CCOCC2)cc1	?	13µM*	?	?	?	23µM*
Cc1c(Br)cccc1NC(=O)C1(C)CCN1C(C)C (stereo not given)	2%	i	·	i	·	-2%
Cc1cc(C)c(C#N)c(SCc2cn3c(C)cccc3n2)n1	1%	18µM*	·	i	-5%	7%
CCN(CC)c1ccc(NC(=O)c2ccccc2Br)cc1S(=O)(=O)Nc1ccccc1OC	2%	?	0%	i	10%	0%
Cc1ccc(-n2c(C)cc(/C=c3/sc4nc5ccccc5n4c3=O)c2C)cc1	-6%	i	1%[9.22 µM]	i	9.2µM*	-6%
COc1ccc(-n2c(Cc3cccn3C)nnc2SCC(=O)NCCc2ccccc2)cc1	1%	9.2µM*	3%	i	8%	6%
O=Nc1ccc(NOC(=O)c2ccccc2Br)cc1	0%	?	?	i	7%	-3%
CC(=O)NC1C(=O)N(Cc2ccccc2)c2ccc(Br)cc21 (stereo not given)	0%	?	-2%	i	23%	-3%
Fc1ccc(-c2nc3ccc(Br)cn3c2Cc2ccccc2)cc1	-4%	i	·	21µM*	·	-1%
CC1(C(=O)NCc2cccc(Cl)c2)Cc2c(-c3ccccc3)ccnc2O1 (stereo not given)	?	i	·	i	·	-24%
SMILES	HT1080 IDH1KD tx	KB-V1 MDR tox	SW480 rerep	KB-3-1 tox	MCF10A rerep	HT1080NT lethal
O=C(Nc1nc(-c2cccs2)cs1)c1ccco1	-2%	?	-5%	?	?	-1%
CN1C=CC(C(C(N)=O)c2ccccc2)c2ccccc21 (stereo not given)	-11%	i	·	i	·	-5%
Cc1ccc2c(CC(=O)NCc3ccco3)coc2c1C	7.3µM*	5.8µM*	?	7.3µM*	12µM*	5.2µM*
O=C(Nc1ccccc1N1CCCCC1)c1cccc(Cl)c1	7%	i	0%	i	21µM*	12%
Cc1ccccc1Cn1nc(C)c(NC(=O)C2(C)CC2(Cl)Cl)c1C (stereo not given)	1%	?	18µM*	i	7%	1%
COc1cccc(OCc2cc(C3Nc4ccccc4C(=O)N3Cc3ccco3)ccc2OC)c1 (stereo not given)	0%	4.1µM*	1%	i	19%	-1%
CC(C)n1c(=O)n(CC(=O)NCC2CCCO2)c(=O)c2c3c(sc21)COC(C)(C)C3 (stereo not given)	1%	i	-3%	i	6%	0%
C/C(=N\O)c1cc(Cl)ccc1O	-13%	i	4%	i	4%	0%
Cc1cc(NC(=O)/C=C/c2ccc(F)cc2)n(-c2nc3ccccc3[nH]2)n1	-3%	i	2%	i	?	-13%
O=C(Nc1cccc([N+](=O)[O-])c1)Nc1cccs1	4%	i	-9%	i	0.65µM*	2%
CN(C)c1cccc(C(=O)Nc2cc(C(F)(F)F)ccc2-n2cnc3ccccc32)c1	6%	i	-7%	i	2%	1%
Cc1c(C)n(Cc2ccccc2)c2ccc(C(=O)OCCCN(C)C)cc12	13µM*	?	?	?	21µM*	15µM*
CCOc1ccc(/C=C/C(=O)c2ccccc2)cc1	5%	i	10%	i	16%	6%
CCOCCCn1c(=NC(C)=O)c(C#N)cc2c(=O)n3cccc(C)c3nc21	3%	?	13µM*	i	?	-1%
COc1ccc(NC(=O)N2CCCC(c3nc(-c4ccc(OC)cc4)no3)C2)cc1 (stereo not given)	-24%	i	5%	i	18%	-3%
CCOc1ccccc1N1CCN(C(=O)c2cc(S(=O)(=O)N3CCCCC3)ccc2C)CC1	-4%	i	-3%	i	11%	-7%
CCOC(=O)C1=C[C@@H](c2ccccc2)N(S(=O)(=O)c2ccc(C)cc2)[C@H]1c1ccc(OC)cc1	5%	i	·	i	·	6%
COc1cc(NC(=O)c2cc(-c3ccccc3Cl)on2)cc(OC)c1OC	?	?	?	6.5µM*	21µM*	?
C=CCN1C(=O)c2ccccc2Sc2ccc(C(=O)N3CCN(C)CC3)cc21	8%	9.2µM*	-4%	i	-2%	-1%
